PubChem BioAssay (NCATS)
Results filed as inconclusive are left out. The source made the active and inactive calls. Unless noted, the call rests on the fitted dose curve; in most records, active means well fitted curve in the direction sought with a large enough effect; inconclusive means small, poorly fitted or top-dose-only effect, or another doubt; inactive means no such curve, though single readings can be large; an effect the other way counts as inactive or inconclusive.

How the values were obtained:
[1] = Confirmation and Secondary Assay for Modulators of Hemoglobin Beta Chain Splicing at IVS2 654 locus (AID 910);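 further: HeLa cells stably carrying EGFP split by mutant beta-globin IVS2-654 intron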
Method in brief: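 HeLa cells stably expressing EGFP interrupted by β-globin IVS2-654 intron, seeded overnight in Opti-MEM/2% FCS, then treated 2 days at 37 °C. Restored splicing read as total peak GFP intensity per well by laser scanning cytometry (488 nm excitation, 500–520 nm emission); 500 nM antisense PNA as control.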

[2] = Confirmation and Secondary Assay for Modulators of Hemoglobin Beta Chain Splicing at IVS2 705 locus (AID 930);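 further: HeLa cells stably expressing the EGFP-705 splicing reporter; GFP fluorescence per well restored by corrected splicing of the IVS2-705 intron in EGFP; series mostly up to about 46 µM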
Method in brief: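 HeLa cells stably carrying EGFP interrupted by mutant beta-globin intron 2 (IVS2-705) treated 2 days at 37C with compound; 500 nM antisense PNA as control. Correct splicing read as total peak GFP intensity per well by laser-scanning cytometry.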

[3] = Cell Viability - LYMP2-001 (AID 921); further: series mostly up to about 92 µM; nearly all actives have a fitted effect of over 70% in size
Method in brief: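 Cellular ATP loss read by luciferase luminescence after 24 h compound exposure at 37 C in complete medium. LYMP2-001 lymphoblastoid cells, 2500/well; qHTS concentration-response data fitted with Hill equation for AC50.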

[4] = MultiTox-Fluor Cytotoxicity Assay - LYMP1-001 - Dead Cells (AID 946)
Method in brief: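 Cytotoxicity as increased dead-cell protease fluorescence (bis-AAF-R110, 485/520 nm), read 60 min after MultiTox-Fluor reagent. Human lymphoblastoid line exposed 16 h; Hill-fitted AC50, with DMSO as 0% and 15 uM tetraoctylammonium bromide as 100%.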

[5] = MultiTox-Fluor Cytotoxicity Assay - LYMP1-001 - Live Cells (AID 947)
[6] = Cell Viability - LYMP1-002 - Assay at 16 hr (AID 948)
Method in brief: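 ATP luminescence (CellTiter-Glo) was measured after 16 hr compound exposure at 37 C of 2500 lymphoblastoid LYMP1-002 cells per well. Concentration-response curves were fitted with the Hill equation to give AC50.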

[7] = MultiTox-Fluor Cytotoxicity Assay - LYMP1-002 - Live Cells (AID 955)
Description: NIH Chemical Genomics Center [NCGC]
NIH Molecular Libraries Screening Centers Network [MLSCN]
National Institutes of Environmental Health Sciences [NIEHS]
National Toxicology Program [NTP]
We have developed a 1536-well cell-based assay for quantitative high throughput screening (qHTS) against a number of cell lines to determine in vitro cytotoxicity of small molecules. This particular assay uses a human lymphoblastoid cell line (LYMP1-002) purchased from Coriell Institute.
NCGC Assay Protocol Summary:
The MultiTox-Fluor Cytotoxicity Assay (Promega) is a homogeneous method to simultaneously measure the relative number of live and dead cells in culture by detecting changes in cell membrane integrity. There are two fluorogenic peptide substrates in the assay reagent. Viable cells are determined when the cell-permeant substrate (GF-AFC) enters the cell and is cleaved by protease from live cells resulting in liberated fluorophore. This live-cell protease activity restricted to viable cells is proportional to cell number. The dead cells are determined by using fluorogenic cell-impermeant peptide substrate (bis-AAF-R110) which cleaved by dead cell proteases leaking from damaged cell membrane.
Using the MultiTox-Fluor Cytotoxicity Assay, the relative number of live cells was measured in the lymphoblastoid cell line with complete culture medium following compound treatment for 16 hours. The assay was performed in opaque black Kalypsys 1536-well plates. In the screen, tetraoctylammonium bromide was used as positive control. Library compounds were measured for their ability to cause acute toxicity in the cell line, as reflected by a decrease in live cell protease activity, in a concentration-dependent manner. […] AC50 values were determined from concentration-response data modeled with the standard Hill equation.
qHTS protocol for MultiTox-Fluor Cytotoxicity assay […]
8. Detection; live-cell fluorescence (Ex/Em=405/510); EnVision plate reader
Keywords: cell viability, cytotoxicity, lymphoblastoid cell line, fluorescence, NTPHTS, NTPHTS_NCGC, NIEHS, EPA, DSSTox, MLSMR, MLSCN, NIH Roadmap, qHTS, NCGC

[8] = MultiTox-Fluor Cytotoxicity Assay - LYMP1-002 - Dead Cells (AID 960);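 further: cells exposed to compound for 16 h at 37 °C; nearly all actives have a fitted effect of over 60% in size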
Method in brief: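 Readout: fluorescence at 485/520 from cell-impermeant bis-AAF-R110 cleaved by proteases leaking from damaged cells. LYMP1-002 lymphoblastoid line, 16 hr compound treatment at 37 C, concentration-response in qHTS format; Hill-equation AC50 values.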

[9] = molecular target: Pyruvate kinase (Leishmania mexicana) (UniProt Q27686); assay: qHTS Validation Assay for Inhibitors of Leishmania Mexicana Pyruvate Kinase (AID 945)
Chain of Pyruvate kinase (Leishmania mexicana) (Q27686 2-499 E452W): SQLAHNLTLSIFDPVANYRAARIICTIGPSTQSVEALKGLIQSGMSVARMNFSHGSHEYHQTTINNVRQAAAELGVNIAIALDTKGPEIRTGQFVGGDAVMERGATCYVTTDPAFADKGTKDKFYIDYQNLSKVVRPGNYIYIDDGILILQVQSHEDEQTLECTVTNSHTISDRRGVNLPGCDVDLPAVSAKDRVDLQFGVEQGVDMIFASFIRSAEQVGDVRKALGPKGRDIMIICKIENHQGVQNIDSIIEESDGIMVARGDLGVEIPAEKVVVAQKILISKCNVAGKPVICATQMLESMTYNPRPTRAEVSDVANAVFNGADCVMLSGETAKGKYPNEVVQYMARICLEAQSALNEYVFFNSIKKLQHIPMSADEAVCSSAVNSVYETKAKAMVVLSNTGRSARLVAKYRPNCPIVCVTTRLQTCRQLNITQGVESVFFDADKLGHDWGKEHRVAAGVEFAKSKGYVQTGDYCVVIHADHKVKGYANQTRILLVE
Method in brief: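 Eight-point qHTS titrations in triplicate, data normalized to DMSO neutral control. Reaction: 0.2 nM LmPYK E451W mutant, 0.5 mM PEP, 0.1 mM ADP, 7 mM MgCl2, pH 7.2, one hour at room temperature; luminescent ATP detection.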

[10] = molecular target: Pyruvate kinase PKM (Homo sapiens) (UniProt P14618); assay: qHTS Assay for Activators of Human Muscle Pyruvate Kinase (AID 954; active means well fitted curve in the direction sought with a large enough effect, not every such curve was filed as active)
Chain of Pyruvate kinase PKM (Homo sapiens) (P14618 whole entry, looked up): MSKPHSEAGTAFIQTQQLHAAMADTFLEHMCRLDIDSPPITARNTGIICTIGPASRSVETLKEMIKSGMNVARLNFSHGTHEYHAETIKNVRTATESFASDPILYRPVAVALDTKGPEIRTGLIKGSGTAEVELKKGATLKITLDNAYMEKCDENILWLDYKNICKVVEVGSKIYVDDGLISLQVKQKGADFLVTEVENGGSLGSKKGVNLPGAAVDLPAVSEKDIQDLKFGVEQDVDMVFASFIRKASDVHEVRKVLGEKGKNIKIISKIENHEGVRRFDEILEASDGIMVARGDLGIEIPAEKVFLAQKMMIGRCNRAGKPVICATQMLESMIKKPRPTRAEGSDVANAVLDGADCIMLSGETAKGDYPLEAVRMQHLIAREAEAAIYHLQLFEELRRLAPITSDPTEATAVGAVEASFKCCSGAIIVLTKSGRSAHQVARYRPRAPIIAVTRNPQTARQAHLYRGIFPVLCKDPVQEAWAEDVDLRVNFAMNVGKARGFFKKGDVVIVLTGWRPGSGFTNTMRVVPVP
Method in brief: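 ATP production by PKM2 detected via luciferase luminescence after 1 h room-temperature reaction (0.1 nM enzyme, PEP at Km 0.5 mM, ADP 0.1 mM, pH 7.2 imidazole buffer). Inhibition scaled to no-enzyme control; activation referenced to 0.3 nM enzyme wells.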

Measured: outcome

CC(=O)c1cc2c(cc1O)OC(C)(C)C=C2
inactive: [1] | [2]

CC(=O)O[C@@H]1CC(C)=C2[C@H]1[C@H](C)CC[C@H]2/C=C(\C)C(=O)O
inactive: [3] | [4] | [5] | [6] | [7] | [8]

CC(=O)O[C@H]1C(=O)[C@@]2(C)[C@H]([C@H](OC(=O)c3ccccc3)[C@]3(O)C[C@H](OC(=O)[C@H](O)[C@@H](NC(=O)c4ccccc4)c4ccccc4)C(C)=C1C3(C)C)[C@]1(OC(C)=O)CO[C@@H]1C[C@@H]2O
inactive: [9] | [10]

CC(C)[N+]1(C)C2CCC1CC(OC(=O)C(CO)c1ccccc1)C2 (stereo not drawn)
inactive: [1] | [2]

Nc1ccccc1N
inactive: [4] | [6] | [7] | [8]

CC(C)C(N)C(=O)OCCOCn1cnc2c(=O)[nH]c(N)nc21 (stereo not drawn)
inactive: [2]

Cc1ccc(N)cc1O
inactive: [3] | [4] | [5] | [6] | [7] | [8]
